Pol kappa inh-1 = qHTS for Inhibitors of Polymerase Kappa. purified Pol kappa, fluorescent DNA synthesis assay, 10 min. AID 588579, 2011. Potency, µM (titrated, usually from 107 µM), most hits filed as inhibitors. DNA polymerase kappa (Homo sapiens), Q9UBT6. 400,000 compounds, 0.53% hits
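10 nM Pol kappa preincubated 15 min at room temperature with compounds, then reaction started with substrate at 50 nM final. Fluorescence read kinetically at 0 and 10 min; buffer-only wells served as negative control.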
Pol eta inh-1 = qHTS for Inhibitors of Polymerase Eta. DNA polymerase eta (Homo sapiens), Q9Y253. recombinant Pol eta, fluorescent DNA replication assay. Potency, µM (highest dose often 114 µM), most hits filed as inhibitors. 390,000 compounds, 1.2% hits. AID 588591, 2011
Target sequence (Q9Y253 whole entry, looked up): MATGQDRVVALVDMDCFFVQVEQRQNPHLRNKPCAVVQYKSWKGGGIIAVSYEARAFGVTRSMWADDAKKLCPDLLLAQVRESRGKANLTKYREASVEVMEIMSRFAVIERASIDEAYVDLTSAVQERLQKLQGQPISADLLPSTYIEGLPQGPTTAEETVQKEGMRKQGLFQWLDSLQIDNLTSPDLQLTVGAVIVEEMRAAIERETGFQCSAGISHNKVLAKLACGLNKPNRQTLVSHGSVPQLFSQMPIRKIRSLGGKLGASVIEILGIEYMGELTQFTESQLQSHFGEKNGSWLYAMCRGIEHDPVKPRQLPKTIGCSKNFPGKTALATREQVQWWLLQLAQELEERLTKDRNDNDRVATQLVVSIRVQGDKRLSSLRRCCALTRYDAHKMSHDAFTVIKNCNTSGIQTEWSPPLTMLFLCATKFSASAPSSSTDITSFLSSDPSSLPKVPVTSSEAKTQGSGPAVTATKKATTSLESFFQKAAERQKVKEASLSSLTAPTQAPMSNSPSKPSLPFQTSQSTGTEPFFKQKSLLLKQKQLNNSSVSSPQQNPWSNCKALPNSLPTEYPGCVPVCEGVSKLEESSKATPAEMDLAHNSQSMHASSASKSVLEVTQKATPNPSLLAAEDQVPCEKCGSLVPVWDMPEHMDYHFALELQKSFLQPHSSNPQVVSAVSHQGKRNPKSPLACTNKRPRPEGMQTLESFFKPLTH
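Pol eta at 10 nM preincubated with compounds 15 min at room temperature; reaction started with fluorescent substrate (50 nM final) and read kinetically at 0 and 10 min.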
Pol beta inh = qHTS Assay for Inhibitors of DNA Polymerase Beta | P06746 | Pol beta primer extension/strand displacement, fluorescence kinetic | Potency, µM (series often up to 114 µM), usual class: inhibitors | 340,000 compounds, 1.3% hits
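Preincubation: enzyme (10 nM) with compound, 15 min, RT. Reaction: substrate added to 50 nM final. Reads: 0 and 10 min. Analysis: normalized, Hill fit.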
WRN helicase inh = qHTS for Inhibitors of WRN Helicase; Potency, µM (highest dose often 114 µM), actives largely listed as inhibitors; Bifunctional 3'-5' exonuclease/ATP-dependent helicase WRN (Homo sapiens), Q14191; AID 651768, 2012; WRN helicase unwinding, fluorescent forked duplex, kinetic; 360,000 compounds, 0.46% hits; also: nearly all actives have a fitted effect of over 55% in size
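Enzyme (20 nM final) and test compound sit together 15 min at room temperature before substrate addition. Substrate is a single-forked duplex oligonucleotide (100 nM) labelled with fluorophore and quencher, with 2 mM ATP; helicase unwinding raises red fluorescence, read kinetically.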
PI5P4K alpha inh = qHTS for Inhibitors of phosphatidylinositol 5-phosphate 4-kinase (PI5P4K); Phosphatidylinositol 5-phosphate 4-kinase type-2 alpha (Homo sapiens), P48426; max response, %; 330,000 compounds, 1.2% hits; PI5P4Kalpha enzyme, ADP-Glo luminescence, 60 min; hits give low values; active = max response of -50% or lower; inconclusive = between -30% and -50%; inactive = -30% or higher; also: value at the top dose of about 77 µM
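Enzyme plus substrate dispensed, test compounds pinned in, then ATP (5 microM final) added. After 60 min at RT, ADP-Glo reagent 1 for 45 min and reagent 2 for 30 min preceded luminescence imaging.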
POLI inh = qHTS for Inhibitors of Polymerase Iota; Potency, µM (top dose mostly 115 µM), hits mostly inhibitors; 390,000 compounds, 1% hits; Pol iota fluorescent replication assay, 10 min
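Fluorescent replication assay read twice, at 0 min and 10 min after adding 50 nM (final) substrate. Enzyme (10 nM) and compounds were first incubated 15 min at room temperature; enzyme-free buffer wells were negative controls.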
TbPGK inh = qHTS for inhibitors of Phosphogylcerate Kinase: Hit Validation Screen. TbPGK coupled GAPDH assay, Kinase-Glo luminescence. 500 compounds, 79% hits. Potency, µM (titrated, usually from 57.5 µM), actives largely listed as inhibitors. shares compounds with Pol kappa inh-1. AID 686980, 2013; also: nearly all actives have a fitted effect of over 65% in size
Pol iota confirm = qHTS for Inhibitors of Polymerase Iota: Confirmatory Assay for Cherry-picked Compounds. shares compounds with Pol kappa inh-1. Pol iota primer extension, TAMRA/BHQ fluorescence. Potency, µM, usual class: inhibitors. 1,500 compounds, 77% hits
GALK confirm = Confirmation Assay for Inhibitors of Human Galactokinase (GALK) | shares compounds with Pol eta inh-1 | purified GALK, Kinase-Glo ATP depletion luminescence | Potency, µM (series often up to 115 µM), hits mostly inhibitors | 150 compounds, 70% hits | AID 2015, 2009
Redox cycling = Confirmatory Assay for Inhibitors of Human Galactokinase (GALK): Phenol-HRP redox assay counterscreen | shares compounds with Pol eta inh-1 | Phenol red-HRP H2O2 redox cycling, absorbance 600 nm | Potency, µM (titrated, usually from 115 µM), most hits filed as inhibitors | 150 compounds, 40% hits | AID 2035, 2009
HEK293 viability = Secondary Assay for Inhibitors of Human Galactokinase (GALK): HEK-293 Cell Viability Assay. 170 compounds, 10% hits. HEK-293 viability, ATP luminescence (CellTiter-Glo), 24/48 h. shares compounds with Pol eta inh-1. AID 2547, 2010. Potency, µM (series often up to 46.1 µM), hits mostly inhibitors
Pol kappa inh-2 = qHTS for Inhibitors of Polymerase Kappa: Confirmatory Assay for Cherry-picked Compounds. AID 720501, 2013. shares compounds with Pol eta inh-1. purified Pol-kappa, fluorescent strand-displacement substrate. 920 compounds, 76% hits. Potency, µM, actives largely listed as inhibitors
Pol eta inh-2 = qHTS for Inhibitors of Polymerase Eta: Confirmatory Assay for Cherry-picked Compounds; shares compounds with Pol eta inh-1; Pol eta primer extension, TAMRA/BHQ fluorescence, 10 min; Potency, µM, most hits filed as inhibitors; 2,600 compounds, 64% hits; AID 720502, 2013
Numbers stand for hits; – = inactive; ? = inconclusive; · = not tested or not shown; [ ] = dose if it differs, or a comment. Compounds with a hit are over-represented: about 2.8% of the library has one in this group of screens. Unless noted, calls follow the shape of the dose curve; as a rule, active = well fitted curve in the direction sought with a large enough effect; inconclusive = small, poorly fitted or top-dose-only effect, or another doubt; inactive = no such curve, though single readings can be large; an effect the other way counts as inactive or inconclusive.

SMILES	Pol kappa inh-1	Pol eta inh-1	Pol beta inh	WRN helicase inh	PI5P4K alpha inh	POLI inh	Pol iota confirm	Pol eta inh-2	others
CCOC(=O)c1c(S(=O)(=O)N2CCCC(C(=O)Nc3cccc(Cl)c3)C2)c(C)n(C)c1C (stereo not given)	–	–	–	·	·	–	·	·
Cc1cc(=O)[nH]c(SCC(=O)N2CCc3ccccc3C2)n1	–	–	–	–	·	–	·	·
CCc1oc(C(=O)O)cc1CN(CC)CC	–	–	–	–	·	–	·	·
COc1ccc(CNC(=O)CCNS(=O)(=O)c2ccc3c(c2)CCCC(=O)N3)cc1	–	–	–	·	·	–	·	·
O=C(O)c1ccc(-c2ccc(/C=C3\NC(=O)N(Cc4ccc(Cl)cc4)C3=O)o2)cc1	?	22.4µM	–	–[11.6 µM]	–	28.2µM	37.7	26.9
O=C(NCc1ccc(F)cc1Cl)c1ccc(CSCc2ccccc2Cl)o1	–	–	–	·	·	–	·	·
CC(C)(C)NC(=O)CSc1nnc(-c2ccccc2)c(-c2ccccc2)n1	–	–	–	–	–	–	·	·
Cc1ccc(S(=O)(=O)Nc2csc(C)c2C(=O)O)cc1	–	17.8µM	8.91µM	–	?	?	67	47.8
Cc1cc(C(=O)O)c(C)n1-c1ccccc1	–	–	–	–	–	–	·	·
CSc1cccc(NC(=O)CC(c2cccs2)N2Cc3ccccc3C2=O)c1 (stereo not given)	–	–	–	·	·	–	·	·
CN1CCN(C(=O)c2cnn(-c3cccc(Cl)c3)c2C2CCN(C(=O)OC(C)(C)C)CC2)CC1	–	–	–	·	·	–	·	·
CC1(C)Cc2c(c(-c3ccccc3)[nH]c(=O)c2C#N)CS1	–	–	–	–	–	–	·	·
CCc1cccc(CC)c1NC(=O)CSc1nc2ccc(N3C(=O)C4C5C=CC(C5)C4C3=O)cc2s1 (stereo not given)	–	–	–	–	–	–	·	·
O=C(O)c1cccc(S(=O)(=O)N2CCC(n3nnc4cc(C(F)(F)F)ccc43)CC2)c1	–	–	–	–	–	–	·	·	GALK confirm=?;Redox cycling=–;HEK293 viability=–
Cc1cc(C)c(Nc2cc(S(=O)(=O)O)c(N)c3c2C(=O)c2ccccc2C3=O)c(C)c1	?	17.8µM	20µM	56.2µM	-61.3	?	·	?	TbPGK inh=29.1µM;Pol kappa inh-2=33.6
COc1ccccc1NC(=O)c1cnc(SCC(=O)N2CCOCC2)n(C)c1=O	–	?	–	·	·	–	?	·
CCOc1ccccc1NC(=O)Cn1c(=O)n(Cc2ccccc2)c(=O)c2cccnc21	–	–	–	·	·	–	·	·
COc1ccc(CC(=O)NCCc2csc(-c3cccc(C)c3)n2)cc1	–	–	–	·	·	–	·	·
CCN(c1ccc(OC)cc1)S(=O)(=O)c1ccc2[nH]c(=O)ccc2c1	–	–	–	·	·	–	·	·
Cc1ccc(SCc2nc(-c3ccc(C(=O)NCc4ccc(Cl)cc4)cc3)oc2C)cc1	–	–	–	·	·	?	·	·
O=C1C=C(NCc2ccccc2)c2ccccc2C1=O	–	5.62µM	?	?	–	1µM	42.3	84.9	GALK confirm=21.1µM;Redox cycling=16.8µM;HEK293 viability=?
O=c1cc2c(=O)oc3cc(O)c(O)oc3c2c(O)c1O	2.82µM	0.708µM	0.355µM	?	-74.8	1.12µM	1.06	1.2	TbPGK inh=?;Pol kappa inh-2=0.947
COc1ccc(NC(=O)CN2C(=O)N/C(=C\c3cccn3-c3ccc(C(=O)NC#N)cc3)C2=O)cc1	·	·	·	·	·	·	42.3	60.1	Pol kappa inh-2=18.9
O=C(Nc1cccc(Oc2ccc(C(=O)O)c(C(=O)O)c2)c1)c1ccc(-c2ccccc2)cc1	89.1µM	22.4µM	?	?	?	?	84.4	?	TbPGK inh=14.6µM;GALK confirm=23.7µM;Redox cycling=–;HEK293 viability=–
O=c1cc(-c2ccc(O)c(O)c2)oc2cc(O)c(C3OC(CO)C(O)C(O)C3O)c(O)c12 (stereo not given)	20µM	3.16µM	4.47µM	?	–	10µM	42.3	19
O=C(/C=C/c1ccc(C(F)(F)F)cc1)OC(C(=O)NC1CC1)c1ccccc1 (stereo not given)	–	·	·	·	·	–	·	·
COC(=O)C1=COC(OC2OC(CO)C(O)C(O)C2O)C2C1C=CC2(O)CO (stereo not given)	35.5µM	17.8µM	20µM	–	–	39.8µM	33.6	26.9	TbPGK inh=8.19µM
O=C(O)c1ccc(COc2ccccc2/C=C2/NC(=O)N(c3cccc(Cl)c3)C2=O)cc1	39.8µM	10µM	25.1µM	?	-50.4	28.2µM	33.6	33.8	Pol kappa inh-2=18.9
COc1ccc(N2CCN(S(=O)(=O)CCNC(=O)c3ccc(C(F)(F)F)cc3)CC2)cc1	–	–	–	·	·	–	·	·
N#C/C(=C\c1ccc(OCc2ccc(Cl)cc2)cc1)C(=O)Nc1cccc(C(=O)O)c1	–	?	31.6µM	?	–	?	42.3	75.7

Source: PubChem BioAssay (National Center for Advancing Translational Sciences (NCATS))
